Entries with a potency or affinity are not part of this list.
What was measured:
Klebsiella pneumoniae = details: Concentration 32 ug.mL-1;; ASSAY_TEST Inhibition of Bacterial Growth; detection method Absorption (OD600); MEDIA CAMHB; plate type 384well; NBS; CORNING #3640; time 18 hr
Candida albicans = details: Concentration 32 ug.mL-1; ASSAY_TEST Inhibition of Fungal Growth; detection method Absorption (OD530)
Cryptococcus neoformans = details: Concentration 32 ug.mL-1; ASSAY_TEST Inhibition of Fungal Growth; detection method Resazurin; Absorption (OD600-OD570); plate type 384well; NBS; CORNING #3640

Structure (SMILES)	Inhibition (Klebsiella pneumoniae)	Inhibition (Candida albicans)	Inhibition (Cryptococcus neoformans)
Cc1cccc(NC(=O)CSc2nnc3ccc(C(=O)Nc4cccc(F)c4)cn23)c1C	-0.74%	4.11%	-4.88%
CCOc1ccc(N(Cc2ccccc2)S(=O)(=O)c2ccc3nncn3c2)cc1	6.93%	2.75%	-0.95%
Cc1ccc(NC(=O)Cn2nc3c4cc(-c5ccc(Cl)cc5)nn4ccn3c2=O)cc1F	4.91%	-0.67%	-19.64%
Cc1nnc2ccc(S(=O)(=O)N(Cc3ccccc3)c3ccc(Cl)cc3)cn12	0.23%	-0.42%	-6.05%
COc1ccc(OC)c(NC(=O)Cn2nc3c4c5c(sc4ncn3c2=O)CCCC5)c1	8.89%	0.7%	-30.54%
Cc1ccccc1NC(=O)Cn1nc2c(SC3CCCCC3)nccn2c1=O	5.55%	-0.37%	-26.02%
CCOC(=O)c1ccc(NC(=O)Cn2nc3c4sc(N5CCCC5)nc4ncn3c2=O)cc1	-7.55%	32.94%	-7.69%
COc1ccc(NC(=O)Cn2nc3c4cc(-c5ccc(C)cc5)nn4ccn3c2=O)cc1	-1.42%	-0.28%	-12.53%
CSc1cccc(NC(=O)Cn2nc3ccc(SC(C)(C)C)nn3c2=O)c1	7.55%	2.25%	-15.09%
Cc1cc(C)c(C(=O)CSc2nnc3c(=O)n(-c4ccc(F)c(F)c4)ccn23)cc1C	9.61%	5.94%	-8.7%
O=C(NCc1ccccc1)c1ccc2nn(CC(=O)N3CCN(c4ccc(F)cc4)CC3)c(=O)n2c1	-0.37%	5.32%	-7.39%
O=S(=O)(c1cccn2c(SCc3c(F)cccc3Cl)nnc12)N1CCCC1	5.57%	-0.64%	-6.69%
COc1ccc(NC(=O)CSc2nc3ccccc3n3cnnc23)cc1OC	13.64%	4.39%	-35.7%
CCc1ccccc1Sc1nccn2c(=O)n(CC(=O)Nc3ccc(OC)c(Cl)c3)nc12	5.33%	13.19%	0.67%
CCOc1ccccc1NC(=O)Cn1nc2c(N3CCN(c4ccccc4)CC3)nccn2c1=O	5.33%	7.24%	-7.83%
Cc1ccc(NC(=O)CSc2nc3ccccc3n3c(C)nnc23)c(Br)c1	14.29%	22.27%	-9.59%
CCOc1ccc(NC(=O)Cn2nc3c(SCc4ccc(Cl)cc4)nccn3c2=O)cc1	5.7%	17.72%	-25.81%
CC(C)c1ccc(Cn2c(=O)c3sccc3n3c(SCc4cccc(C(F)(F)F)c4)nnc23)cc1	5.43%	-0.58%	-12.8%
O=S(=O)(c1ccc2nncn2c1)N(Cc1cc(F)cc(F)c1)c1ccccc1	-3.49%	-0.85%	-9.11%
CCOc1ccc(-n2ccn3c(SCC(=O)NCc4cccc(OC)c4OC)nnc3c2=O)cc1	14.82%	1.5%	-8.08%

Structure (SMILES)	Inhibition (Klebsiella pneumoniae)	Inhibition (Candida albicans)	Inhibition (Cryptococcus neoformans)
Cc1ccc(NC(=O)Cn2nc3ccc(C(=O)NCc4ccccc4)cn3c2=O)c(Br)c1	-0.66%	7.92%	-19.22%
Cc1cc2nn(CC(=O)Nc3ccc(Cl)cc3)c(=O)n2c(Nc2ccc(F)c(C)c2)n1	19.07%	3.54%	-11.52%
CC(C)c1ccc(N(Cc2ccccc2)S(=O)(=O)c2cccn3cnnc23)cc1	5.94%	6.69%	-11.77%
CCc1nnc2c(=O)n(CC(=O)Nc3ccc(C#N)cc3)c3ccccc3n12	5.17%	10.64%	-24.76%
CC1CC(C)CN(c2nccn3c(=O)n(CC(=O)Nc4cccc(C(F)(F)F)c4)nc23)C1 (stereo not given)	12.34%	1.5%	-9.37%
Cc1cccc(NC(=O)Cn2nc3c(Sc4ccccc4)nccn3c2=O)c1	-4.33%	0.01%	-4.87%
O=C(Cn1nc2ccc(-c3ccccc3)nn2c1=O)Nc1ccc(Cl)c(C(F)(F)F)c1	4.19%	14.71%	-8.29%
COc1ccc(-c2cc3c4nn(CC(=O)Nc5ccc(C)cc5C)c(=O)n4ccn3n2)cc1	11.47%	2.57%	-20.53%
Cc1ccc(CNC(=O)Cn2nc3c(Sc4ccc(C)cc4C)nccn3c2=O)cc1	3.93%	2.64%	-16.78%
Cc1ccc(NC(=O)CSc2nc3ccccc3n3cnnc23)c(C)c1	0.98%	26.16%	-16.93%
O=C(Cn1nc2c(N3CCOCC3)nccn2c1=O)Nc1ccc2c(c1)OCO2	20.48%	1.5%	-14.42%
Cc1ccc(-c2ccc3nn(CC(=O)Nc4ccc(C(C)C)cc4)c(=O)n3n2)cc1C	2.75%	3.46%	-11.72%
O=C(CSc1nnc2c(=O)n(-c3ccccc3)ccn12)Nc1ccc2c(c1)OCCO2	7.64%	0.98%	-23.79%
COc1ccccc1-n1ccn2c(=O)n(Cc3ccc(F)cc3Cl)nc2c1=O	1.73%	3.67%	-6.11%
COc1ccc(NC(=O)Cn2nc3c4cc(-c5cc(C)ccc5C)nn4ccn3c2=O)c(OC)c1	9.51%	3.64%	-9.3%
CCOC(=O)c1ccc(NC(=O)CSc2nnc3c4cc(-c5ccc(OC)cc5)nn4ccn23)cc1	14.8%	-1.16%	-22.98%
CCOC(=O)c1ccc(NC(=O)Cn2nc3ccc(Sc4cccc(F)c4)nn3c2=O)cc1	10.14%	3.42%	-9.72%
CC(C)(C)Sc1ccc2nn(CC(=O)Nc3ccccc3C(F)(F)F)c(=O)n2n1	13.7%	0.56%	-20.81%
O=c1c2sccc2n2c(=O)n(Cc3ccccc3F)nc2n1Cc1cccs1	-1.85%	38.88%	-22.09%
Cc1ccc(C)c(CSc2nnc3c(=O)n(-c4ccc(F)c(F)c4)ccn23)c1	-0.25%	0.45%	-4.36%

Structure (SMILES)	Inhibition (Klebsiella pneumoniae)	Inhibition (Candida albicans)	Inhibition (Cryptococcus neoformans)
COc1ccccc1-n1ccn2c(SCc3cccc(Cl)c3)nnc2c1=O	1.3%	1.65%	-7.59%
CCc1nnc2c(SCC(=O)Nc3c(C)cc(C)cc3C)nc3ccccc3n12	8.2%	1.5%	-17.04%
CCc1ccc(N(Cc2ccccc2C)S(=O)(=O)c2cccn3c(CC)nnc23)cc1	6.17%	4.38%	-7.67%
CCc1ccc(N(Cc2cccc(F)c2)S(=O)(=O)c2cccn3c(CC)nnc23)cc1	9.15%	4.6%	-6.35%
CCCCn1c(=O)c2sccc2n2c(=O)n(CC(=O)NC(C)C)nc12	11.23%	0.06%	-16.69%
Cc1ccccc1Cn1nc2c(=O)n(-c3ccc(Br)cc3)ccn2c1=O	14.05%	0.14%	-2.03%
CC(C)c1nnc2c(SCC(=O)Nc3ccccc3F)nc3ccccc3n12	10.81%	2.9%	-27.54%
COc1ccc(NC(=O)Cn2nc3nc(N4CCOCC4)ccn3c2=O)cc1Cl	17.46%	1.98%	-8.34%
CCc1nnc2c(=O)n(CC(=O)Nc3cccc(C#N)c3)c3ccccc3n12	9.63%	5.47%	-28.04%
COc1ccc(N(Cc2cccc(OC)c2)S(=O)(=O)c2ccc3nnc(C)n3c2)cc1	9.44%	0.91%	-1.64%
Cc1ccccc1N1CCN(c2nccn3c(=O)n(CC(=O)Nc4cccc(C(C)C)c4)nc23)CC1	0.34%	19.66%	-7.69%
COc1ccc(-c2cc3c4nnc(CCC(=O)NCc5ccc(OC)cc5OC)n4ccn3n2)cc1	15.27%	2.37%	-17.34%
Cc1cccc(NC(=O)Cn2nc3ccc(-c4ccc(Cl)cc4)nn3c2=O)c1	7.75%	3.82%	-6.79%
COc1ccc(-c2cc3c4nn(CC(=O)Nc5c(C)cc(C)cc5C)c(=O)n4ccn3n2)cc1	6.07%	-1.73%	-15.2%
Cc1ccc(NC(=O)Cn2c(=O)c3nnc(C(C)C)n3c3ccccc32)cc1C	11.54%	4.79%	-12.38%
CCc1cccc(C)c1NC(=O)CSc1nnc2ccc(C(=O)Nc3cccc(F)c3)cn12	5.93%	1.09%	-4.75%
Cc1cc(C)cc(N(Cc2ccc(F)cc2)S(=O)(=O)c2cccn3c(C)nnc23)c1	-0.28%	0.42%	-5.4%
Cc1ccc(-c2cc3c4nn(CC(=O)NCc5ccccc5Cl)c(=O)n4ccn3n2)cc1C	7.47%	-1.05%	-5.01%
Cc1ccc(-c2cc3c4nn(CC(=O)NCc5ccccc5)c(=O)n4ccn3n2)cc1C	9.36%	4.46%	-12.84%
COc1ccc(-c2cc3c4nn(CC(=O)Nc5cc(Cl)ccc5C)c(=O)n4ccn3n2)cc1	1.98%	1.63%	-6.61%
